Assay outcomes (PubChem)
DT40 TDP1 no CPT – qHTS for Inhibitors of human tyrosyl-DNA phosphodiesterase 1 (TDP1): qHTS in cells in absence of CPT; 15% of 420,000 active; Potency, µM (titrated, usually from 46.2 µM), without a hit: at the highest dose activity change, negative = growth inhibition, hits mostly inhibitors; DT40 Tdp1-/- hTDP1 cells, no CPT, ATP luminescence, 48 h; AID 686978, 2013; further: potency means the concentration at half of the fitted maximal effect; nearly all actives have a fitted effect of over 55% in size
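Seeded 400 DT40-hTDP1 cells/well (vehicle DMSO, no 20 nM CPT); pinned compounds; ≥48 hr at 37 °C; CellTiter-Glo luminescence as viability measure.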
IL1B secr inh – qHTS for Inhibitors of Inflammasome Signaling: IL-1-beta AlphaLISA Primary Screen; AID 743279, 2014; activity change, % at 57.5 µM; 4.7% of 360,000 active; THP-1 LPS/ATP IL-1B secretion, AlphaLISA, 16 h; hits give low values; in the data active means activity change below about -50%; inconclusive means mostly about -30% to -49%
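Secreted IL-1B measured by AlphaLISA bead assay after 16 h compound exposure of THP-1 cells; compounds (final up to 57.5 uM) added 1 h before LPS (250 ng/mL) and ATP (1.25 mM) stimulation; lower signal means less secretion.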
TDP1 inh – qHTS Assay for Inhibitors of Tyrosyl-DNA Phosphodiesterase (TDP1). Tyrosyl-DNA phosphodiesterase 1 (Homo sapiens), Q9NUW8. recombinant TDP1, AlphaScreen DNA substrate cleavage. Potency, µM (highest dose often 130 µM), for the others: at the top dose activity change, negative = inhibition, hits mostly inhibitors. 0.28% of 350,000 active; further: potency means the concentration at half of the fitted maximal effect; nearly all actives have a fitted effect of over 40% in size
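Recombinant E. coli-expressed Tdp1 (1 nM) preincubated with compound 15 min at RT, then 5'-biotin/3'-phosphotyrosine-FITC DNA substrate (15 nM) added for 5 min. AlphaScreen beads (10 ug/ml) added, 10 min RT; tyrosine-FITC cleavage read as signal loss.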
TDP1 cell CPT – qHTS for Inhibitors of human tyrosyl-DNA phosphodiesterase 1 (TDP1): qHTS in cells in presence of CPT; 12% of 420,000 active; chicken DT40 Tdp1-/-;hTDP1 cells + 20 nM CPT, ATP luminescence, 48 h; AID 686979, 2013; Potency, µM (highest dose often 46.2 µM), without a hit: top-dose activity change, negative = growth inhibition, actives largely listed as inhibitors; further: potency means the concentration at half of the fitted maximal effect; nearly all actives have a fitted effect of over 55% in size
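Cell growth measured by CellTiter-Glo luminescence after a minimum 48 h, 37 C compound exposure with 20 nM CPT in Tdp1-knockout DT40 cells stably expressing hTDP1, seeded 400/well; qHTS titration format.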
Six1-Eya2 inh – qHTS Assay for Inhibitors of the Six1/Eya2 Interaction; AlphaScreen GST-Six1/His-Eya2 binding, biochemical; hits give low values; 0.56% of 360,000 active; activity change, % (no concentration beside the values); Homeobox protein SIX1 (Homo sapiens) + Protein phosphatase EYA2 (Homo sapiens), …; in the data active means activity change below about -65%; inconclusive means mostly about -30% to -63%
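AlphaScreen with GST-Six1 and His-Eya2 (5X mix: 250 nM and 500 nM), glutathione donor and nickel acceptor beads; buffer 50 mM Tris pH 8.0, 300 mM NaCl, 1 mM TCEP; 1 h at 37 C in the dark.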
CtBP-E1A blk – qHTS Assay for Inhibitors of the CtBP/E1A Interaction; 0.49% of 340,000 active; AlphaScreen GST-E1A/His-CtBP binding, 1536-well; hits give low values; CtBP / adenovirus E1A interaction (AlphaScreen); AID 651724, 2012; activity change, % (concentration not given with the values); in the data active means activity change below about -65%; inconclusive means mostly about -30% to -63%
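AlphaScreen with 125 nM GST-E1A and 125 nM His-CtBP (5X stocks) in Tris pH 8.0, 300 mM NaCl, BSA, Tween 20, TCEP. Compounds preincubated 2 h at 37 deg C, then glutathione donor/nickel acceptor beads added for 1 h at 37 deg C in dark.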
* = called active by the depositor; ? = inconclusive; / = not tested or not shown; [ ] = dose if it differs, or a comment. Rows were chosen to be rich in hits. Some 18% of all compounds tested hit in one or more screens of this group. Unless noted, the call rests on the fitted dose curve; in most records, active means well fitted curve in the direction sought with a large enough effect; inconclusive means small, poorly fitted or top-dose-only effect, or another doubt; inactive means no such curve, though single readings can be large; an effect the other way counts as inactive or inconclusive. On the % scale 0 is the no-effect control and ±100 the full control effect.

SMILES	DT40 TDP1 no CPT	IL1B secr inh	TDP1 inh	TDP1 cell CPT	Six1-Eya2 inh	CtBP-E1A blk
CN1CCN(c2ccc([N+](=O)[O-])cc2C(=O)c2ccccc2)CC1	?	12	0%	?	-2	-2
CSCCC(NS(=O)(=O)c1cccc(C(F)(F)F)c1)C(=O)N1CCN(C(=O)c2ccco2)CC1 (stereo not drawn)	9%	12	/	-8%	1	-8
O=C(CCN1C(=O)c2ccccc2C1=O)Nc1ccc(S(=O)(=O)N2CCOCC2)cc1	-25%	-19	2%	?	2	-2
COc1cccc(NC(=O)C2CCN(S(=O)(=O)c3ccc4c(c3)NC(=O)CO4)CC2)c1	?	-14	3%	23µM*	-4	-7
COc1ccccc1-c1c(-c2ccc(O)cc2O)n[nH]c1C(F)(F)F	2.3µM*	36	8%	5.8µM*	1	-1
CCOc1ccc(N=C2SC(C(=O)Nc3ccccc3C#N)C(N)=C2C(=O)Nc2ccc(Cl)cc2)cc1 (stereo not drawn)	4%	0	11%	2%	-6	3
NC(=O)C1CCN(Cc2nc(-c3cccs3)no2)CC1	-6%	11	9%	-7%	6	6
COc1ccc(-c2nn(C)c3sc(C(=O)N4CCOCC4)cc23)cc1OC	?	-20	5%	-17%	-23	-10
COc1cccc(CNc2ncnc3nc[nH]c23)c1	?	/	1%	?	/	/
COc1ccccc1C(=O)NCCC(=O)Nc1cccc(S(=O)(=O)N2CCCC2)c1	?	-21	1%	-26%	-2	/
Cc1cccc(C(=O)N2CCN(c3ncnc4c3cnn4-c3ccccc3)CC2)c1	?	-57*	2%	?	8	13
COc1ccc(C)cc1N(C(=O)c1snc(C(N)=O)c1N)C(C(=O)NC1CCCCC1)c1ccc(C)o1 (stereo not drawn)	18µM*	-55*	5%	18µM*	8	-6
CCOC(=O)c1c(C)[nH]c(C(=O)CSc2nnc(Nc3ccccc3F)s2)c1C	?	31	2%	?	1	1
Cc1cc(C)n2nc(C(=O)OCC(=O)NC3CCS(=O)(=O)C3)nc2n1 (stereo not drawn)	9%	6	/	3%	5	3
Cc1ccc(SCCNC(=O)c2ccc(C)c(S(=O)(=O)Nc3ccccc3C)c2)cc1	22µM*	-67*	4%	?	-7	2
O=C(NCCc1c[nH]c2ccc(Cl)cc12)c1cccnc1	21µM*	-1	9%	?	17	45
COc1ccc(-c2c(-c3ccsc3)oc(=O)c3cc(OC)c(OC)cc23)cn1	?	-2	0%	?	1	5
Cc1ccc(/C=N/NC(=O)c2cc(C3CC3)nc3ccccc23)o1	3.7µM*	59	5%	4.1µM*	-10	0
CCCCC1=CC2=C(c3ccco3)C(=O)C(C)(OC(=O)c3ccc(OC)cc3)C(=O)C2=CN1Cc1ccc2c(c1)OCO2 (stereo not drawn)	13µM*	?	6%[12.3 µM]	9.2µM*	-28	-29
O=C(Nc1ccccc1[N+](=O)[O-])c1ccc(S(=O)(=O)N2CCCC2)cc1	-28%	?	8%	-23%	-15	-16
O=S(=O)(c1ccc2nc(SCc3ccc(Cl)cc3)[nH]c2c1)N1CCOCC1	-9%	-25	6%	-21%	5	2
Cc1cccc(NC(=O)CSCC(=O)N2CCN(c3cccc(C(F)(F)F)c3)CC2)c1	?	28	0%	?	-2	/
CCNc1nc(NC(C)C)nc(Oc2ccc(OCCOc3ccc(C)cc3)nn2)n1	?	16	6%	21µM*	-3	16
O=C(NCC1Cc2cccc(-c3cccnc3)c2O1)c1ccc2cc[nH]c2c1 (stereo not drawn)	26µM*	/	/	2.9µM*	/	/
Cc1cc(/C=N/NC(N)=S)c(O)c(/C=N/NC(N)=S)c1	?	16	-3%	-1%	-87*	-92*
SMILES	DT40 TDP1 no CPT	IL1B secr inh	TDP1 inh	TDP1 cell CPT	Six1-Eya2 inh	CtBP-E1A blk
CCCCC(CCC(=O)O)(C(=O)OCC)c1csc(Nc2ccc(C)cc2)n1 (stereo not drawn)	-6%	22	0%	-9%	-3	-25
CCCCN(CC)CCNC(=O)Cn1cnc2sc(C)c(S(=O)(=O)N3CCN(c4ccccc4OC)CC3)c2c1=O	?	/	0%	?	/	/
CC1(C(=O)Nc2cnc3ccccc3c2)CCN1C(=O)C/C=C/c1ccccc1 (stereo not drawn)	6.5µM*	0	/	3.3µM*	-10	-4
Cc1c(C(=O)NCc2ccc(Cl)cc2)sc2nc3n(c(=O)c12)CCCC3	16µM*	/	3%	?	/	/
Cc1ccc(C)c(N2CCN(Cc3csc(C)c3C)CC2)c1	15µM*	/	5%	?	/	/
CC(C)(C)NC(=O)c1cc(NC(=O)c2cccs2)cc(NC(=O)c2cccs2)c1	21µM*	-9	2%	?	-7	-11
C#CCOCCOCCOCCNc1nc(N2CCN(C(=O)CCCCCCCCCCNC(=O)[C@@H](CCSC)n3cc(CCO)nn3)CC2)nc(N2CCN(C(=O)CCCCCCCCCCNC(=O)[C@H](CCC(=O)O)n3cc(CCCCCN)nn3)CC2)n1	-6%	-53*	6%	-16%	-11	/
O=C(c1ccccc1NS(=O)(=O)c1cccs1)N1CCOCC1	-11%	-7	9%	9%	2	5
O=S(=O)(c1ccc2c(c1)OCCO2)N1CCN(S(=O)(=O)c2c(F)cccc2F)CC1	/	/	0%	/	/	/
CCN(CC)C(=O)c1c(NC(=O)c2cccc(C)c2)sc2c1CCC(C)C2 (stereo not drawn)	16µM*	/	/	23µM*	/	/
O=C(NCCNCCO)C1(C(F)(F)F)C/C(=C\CCO)CCCO1 (stereo not drawn)	2%	21	7%	7%	1	1
CN(CC(=O)Nc1c(Cl)cccc1Cl)C(=O)c1ccccc1Cc1ccccc1	-21%	-18	/	?	10	0
Cc1cc(Cl)cc(C)c1OCCn1ccnc1	5.2µM*	160	/	5.2µM*	-4	2
CCN1CCN(c2nc(Nc3ccc(C)c(C)c3)nc(N)c2[N+](=O)[O-])CC1	23µM*	?	5%	-22%	?	?
Cc1c(Cl)ccc2sc(N3CCN(C(=O)CS(=O)(=O)c4ccccc4)CC3)nc12	4.1µM*	/	5%	6.5µM*	/	/
Cc1cc(C)c(S(=O)(=O)N2CCN(C(=O)c3ccc4c(c3)OCO4)CC2)c(C)c1	?	-60*	0%	-20%	-8	-12
Cc1ccc(CSc2oc(-c3cccs3)nc2S(=O)(=O)c2ccccc2)cc1	?	/	0%	?	/	/
